# Active and inactive are the calls of the source.
# Assays:
# [1] = E. coli DRC41 culture turbidity changes, primary screen, E. coli filamentation inducer project, strain DRC41, OD650, 48 h (AID 1152);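 also: E. coli MC1000 strain DRC41 lacking acrAB efflux pump and sulA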; settings: E. coli DRC41 (acrAB sulA), higher = more signal, called active from +8 up or from −8 down
# [2] = small-molecule binders of probe aLefty1, primary screen, biochemical, small-molecule microarray, 635/667 nm fluorescence (AID 1153); settings: higher = more signal;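 also: score merges spot fluorescence with signal-to-noise ratio from the scanned slide images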
# [3] = PSAC antagonists in infected red cells, primary screen, cell-based, P. falciparum Indochina, OD700, 1 h (AID 1154); settings: P. falciparum Indochina infected RBC osmotic lysis, higher = more signal, called active from +8 up or from −8 down
# [4] = PSAC antagonists in infected red cells, primary screen, cell-based, P. falciparum Indochina, OD700, 2 h (AID 1155);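 also: lysis reports solute entry through the parasite surface anion channel PSAC; channel blockers reduce lysis of infected cells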; settings: P. falciparum Indochina infected erythrocytes, osmotic lysis OD700; higher = more signal, called active from +8 up or from −8 down
# [5] = osmotic lysis modulators in infected erythrocytes, primary screen, PSAC antagonist project, cell-based, P. falciparum Indochina, OD700, 3 h (AID 1156); settings: higher = more signal, called active from +8 up or from −8 down
# [6] = PSAC antagonists in infected red cells, primary screen, cell-based, P. falciparum Indochina, OD700, 18 h (AID 1157); settings: P. falciparum Indochina infected erythrocytes, osmotic lysis OD700, 18 h; higher = more signal, called active from +8 up or from −8 down
# [7] = modulators of S6 phosphorylation in cells, primary screen, cell-based, A549, cytoblot, luminescence, serum-stimulated (AID 1158); settings: A549 phospho-S6 cytoblot, 5 h, higher = more signal;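 also: serum-stimulated A549 lung adenocarcinoma cells; signal is phosphorylated S6 detected by cytoblot immunostaining with HRP secondary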
# [8] = molecular target: NADPH oxidase 2 (Homo sapiens) (UniProt P04839); test: NOX2-dependent H2O2 signal modulators, primary screen, NOX inhibitor project, cell-based, HEK293-NOX2, PMA-stimulated, Amplex Red fluorescence (AID 1159); settings: 45 min, higher = more signal, called active from +8 up or from −8 down; also: test concentration not given here
# [9] = molecular target: NADPH oxidase 4 (Homo sapiens) (UniProt Q9NPH5); test: NOX4-dependent H2O2 signal modulators, primary screen, NOX inhibitor project, cell-based, HEK293-NOX4, tetracycline-induced, Amplex Red fluorescence (AID 1160); settings: 45 min, higher = more signal, called active from +8 up or from −8 down
# [10] = molecular target: NADPH oxidase 5 (Homo sapiens) (UniProt Q96PH1); test: NOX5-dependent H2O2 signal modulators, primary screen, NOX inhibitor project, cell-based, HEK293-NOX5, Amplex Red fluorescence (AID 1161); settings: HEK293-NOX5, ionomycin, 45 min, higher = more signal
# [11] = A549 cell viability effects, profiling panel, calcein-AM fluorescence, 48 h, basal (AID 1162); settings: higher = more signal; also: test concentration not given here
# [12] = adipocyte viability effects, profiling panel, cell-based, 3T3-L1 adipocytes, calcein-AM fluorescence, 48 h, basal (AID 1163); settings: 3T3-L1 adipocytes viability, higher = more signal; also: test concentration not given here
# [13] = HepG2 cell viability effects, profiling panel, calcein-AM fluorescence, 48 h, basal (AID 1164); settings: higher = more signal; also: test concentration not given here
# [14] = MM1S cell viability effects, profiling panel, calcein-AM fluorescence, 48 h, basal (AID 1165); settings: higher = more signal;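 also: viability of MM1S multiple myeloma cells under basal unstimulated conditions; test concentration not given here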
# [15] = basal RPMI8226 viability, no added stimulus, profiling panel, cell-based, calcein-AM fluorescence, 48 h, PK04 Diversity Set (AID 1166); settings: RPMI8226 myeloma viability, higher = more signal;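 also: cells grown under basal conditions without added stimulus; test concentration not given here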
# [16] = basal HepG2 mitochondrial membrane potential changes, profiling panel, cell-based, JC-1 fluorescence, 24 h, 100 nL compound (AID 1167); settings: higher = more signal; also: test concentration not given here
# [17] = basal 3T3-L1 adipocyte mitochondrial potential changes, profiling panel, cell-based, JC-1 fluorescence, 3T3-L1 adipocytes, 24 h, 100 nL compound (AID 1168); settings: JC-1 mitochondrial fluorescence, higher = more signal, called active from +8 up or from −8 down; also: test concentration not given here
# [18] = basal RPMI8226 mitochondrial membrane potential changes, profiling panel, cell-based, JC-1 fluorescence, 24 h, 100 nL compound (AID 1169); settings: RPMI8226 myeloma, JC-1 mitochondrial potential fluorescence, higher = more signal; also: test concentration not given here
# [19] = basal MM1S mitochondrial membrane potential changes, profiling panel, cell-based, JC-1 fluorescence, 24 h, 100 nL compound (AID 1170); settings: higher = more signal; also: test concentration not given here
# [20] = A549 lung cancer cell viability effects, profiling panel, resazurin fluorescence, 24 h, PK04 Diversity Set (AID 1171); settings: higher = more signal, called active from +8 up or from −8 down; also: test concentration not given here
# NADPH oxidase 4 (Homo sapiens), sequence (Q9NPH5 whole entry, looked up): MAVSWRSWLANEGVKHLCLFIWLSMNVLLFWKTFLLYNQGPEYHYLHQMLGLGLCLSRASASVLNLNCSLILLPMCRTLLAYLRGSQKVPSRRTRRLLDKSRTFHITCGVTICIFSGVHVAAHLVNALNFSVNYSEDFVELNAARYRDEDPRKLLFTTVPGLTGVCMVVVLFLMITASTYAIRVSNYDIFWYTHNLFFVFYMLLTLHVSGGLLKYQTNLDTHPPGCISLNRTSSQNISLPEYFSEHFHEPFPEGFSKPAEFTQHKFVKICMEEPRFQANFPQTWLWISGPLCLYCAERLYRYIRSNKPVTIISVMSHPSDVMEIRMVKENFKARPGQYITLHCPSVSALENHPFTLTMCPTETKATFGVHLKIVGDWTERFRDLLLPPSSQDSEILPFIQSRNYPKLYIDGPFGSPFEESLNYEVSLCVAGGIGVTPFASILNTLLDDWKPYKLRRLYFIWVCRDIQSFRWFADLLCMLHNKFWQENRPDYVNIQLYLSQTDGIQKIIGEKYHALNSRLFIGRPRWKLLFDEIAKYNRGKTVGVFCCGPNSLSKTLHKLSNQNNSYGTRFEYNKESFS
# NADPH oxidase 2 (Homo sapiens), sequence (P04839 whole entry, looked up): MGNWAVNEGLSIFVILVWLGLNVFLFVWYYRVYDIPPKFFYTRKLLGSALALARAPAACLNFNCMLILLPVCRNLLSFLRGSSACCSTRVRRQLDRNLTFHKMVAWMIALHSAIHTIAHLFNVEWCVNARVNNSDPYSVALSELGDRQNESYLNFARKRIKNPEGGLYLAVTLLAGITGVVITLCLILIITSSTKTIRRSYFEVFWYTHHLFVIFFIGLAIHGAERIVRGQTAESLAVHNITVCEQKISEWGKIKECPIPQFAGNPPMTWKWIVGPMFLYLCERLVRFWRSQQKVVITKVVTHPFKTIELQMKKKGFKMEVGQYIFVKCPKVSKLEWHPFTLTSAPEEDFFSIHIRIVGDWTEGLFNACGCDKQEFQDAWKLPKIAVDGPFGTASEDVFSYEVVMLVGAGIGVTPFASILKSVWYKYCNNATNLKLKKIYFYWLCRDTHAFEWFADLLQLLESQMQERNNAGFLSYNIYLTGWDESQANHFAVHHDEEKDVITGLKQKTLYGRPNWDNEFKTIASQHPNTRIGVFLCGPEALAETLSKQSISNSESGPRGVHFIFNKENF
# NADPH oxidase 5 (Homo sapiens), sequence (Q96PH1 whole entry, looked up): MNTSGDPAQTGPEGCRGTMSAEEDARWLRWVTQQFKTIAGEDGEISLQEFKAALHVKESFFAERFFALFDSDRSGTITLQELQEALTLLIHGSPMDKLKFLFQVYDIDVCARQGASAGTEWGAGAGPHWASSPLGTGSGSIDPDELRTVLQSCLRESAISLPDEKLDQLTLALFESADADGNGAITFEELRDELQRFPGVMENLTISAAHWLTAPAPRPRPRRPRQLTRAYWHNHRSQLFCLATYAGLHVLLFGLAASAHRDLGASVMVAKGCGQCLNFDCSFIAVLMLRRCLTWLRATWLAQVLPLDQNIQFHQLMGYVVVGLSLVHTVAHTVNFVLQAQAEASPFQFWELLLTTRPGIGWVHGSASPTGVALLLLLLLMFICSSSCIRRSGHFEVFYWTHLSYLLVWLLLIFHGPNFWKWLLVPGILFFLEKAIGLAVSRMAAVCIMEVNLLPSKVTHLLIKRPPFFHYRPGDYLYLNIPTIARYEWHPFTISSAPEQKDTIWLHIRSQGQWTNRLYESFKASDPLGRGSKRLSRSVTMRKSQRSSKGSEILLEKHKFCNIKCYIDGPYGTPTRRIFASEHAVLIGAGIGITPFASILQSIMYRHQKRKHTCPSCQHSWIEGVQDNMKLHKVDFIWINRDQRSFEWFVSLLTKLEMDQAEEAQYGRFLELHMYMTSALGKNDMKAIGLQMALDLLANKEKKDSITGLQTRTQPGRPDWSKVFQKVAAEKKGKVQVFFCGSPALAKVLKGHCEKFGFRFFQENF
Compound,z-score [1],composite z-score [2],z-score [3],z-score [4],z-score [5],z-score [6],z-score [7],z-score [8],z-score [9],z-score [10],z-score [11],z-score [12],z-score [13],z-score [14],z-score [15],z-score [16],z-score [17],z-score [18],z-score [19],z-score [20]
C=CCC(OC(C)=O)[C@@H]1[C@@H](N(Cc2cc3ccccc3o2)C(=O)Cc2ccc(OC)cc2)c2cc(OCCCO)ccc2N1C(=O)Cc1ccc(OC)cc1 (stereo not given in full),-0.759 (inactive),0.0091,2.19 (inactive),0.297 (inactive),1.23 (inactive),0.336 (inactive),-0.0725,-0.685 (inactive),-0.727 (inactive),-2.19,0.3,1.71,0.128,0.708,-1.74,2.14,-0.184 (inactive),-0.566,0.799,-0.914 (inactive)
COc1ccc(NN2C(C(O)c3ccc(OC)cc3)C=CC3C(=O)N(C4CCCCC4)C(=O)C32)cc1 (stereo not given),-0.625 (inactive),0.0768,9.1 (active),1.69 (inactive),0.722 (inactive),0.63 (inactive),-0.613,-1.34 (inactive),-1.1 (inactive),-2.54,-0.285,-1.29,1.24,0.764,-0.512,-0.126,0.0238 (inactive),0.417,-1.44,0.965 (inactive)
CN(C)CCCC[C@@H]1NC(=O)[C@@H]2C[C@H](C(=O)NCCCCCCNC(=O)CS)[C@H](c3cccc(OCCO)c3)N2C1=O,-0.0099 (inactive),-0.416,3.24 (inactive),0.681 (inactive),-0.0935 (inactive),0.496 (inactive),1.91,2.03 (inactive),0.84 (inactive),1.84,-0.335,-0.668,1.27,0.843,0.405,1.6,0.252 (inactive),-0.666,-0.871,-0.643 (inactive)
C=CCNC(=O)[C@@H]1[C@H]2C(=O)O[C@H](c3ccccc3)[C@H](c3ccccc3)N2[C@H](c2ccc(O)cc2)[C@@]12C(=O)Nc1ccc(C#CC3(O)CCCCCC3)cc12,-0.418 (inactive),-0.196,2.35 (inactive),0.275 (inactive),0.0479 (inactive),0.778 (inactive),-0.339,0.948 (inactive),0.534 (inactive),1.19,-1.04,0.889,-0.522,-1.67,-3.93,-2.28,-0.41 (inactive),-0.748,-0.188,0.0696 (inactive)
COCC(=C=CC[C@@H](O)c1cccc(OCCO)c1)C[C@@H](O)COCc1ccccc1,1.63 (inactive),1.24,8.33 (active),-1.22 (inactive),1.08 (inactive),-2.47 (inactive),1.31,-0.0404 (inactive),-0.268 (inactive),-1.62,1.06,1.08,1.41,1.16,0.34,0.638,0.362 (inactive),0.539,0.532,0.244 (inactive)
[N-]=[N+]=NCc1ccccc1C[C@@]1(C(=O)O)N=C(c2ccc(OCCCO)cc2)O[C@@H]1c1ccccc1CN=[N+]=[N-],0.583 (inactive),0.313,22.1 (active),4.92 (inactive),-0.995 (inactive),-0.336 (inactive),1.03,0.887 (inactive),1.54 (inactive),2.03,0.737,0.2,0.0664,-0.274,-2.21,-0.168,-0.186 (inactive),-0.477,-0.824,0.855 (inactive)
Cc1ccc(S[C@]2(C(=O)NC3CC3)CC(=O)N(Cc3cc(C(F)(F)F)cc(C(F)(F)F)c3)[C@@H]2c2ccc(CO)cc2I)cc1,0.147 (inactive),-0.625,5.58 (inactive),0.774 (inactive),0.231 (inactive),0.229 (inactive),-0.185,1.52 (inactive),-1.62 (inactive),1.14,-0.155,-0.136,0.311,-2.53,-1.81,-0.9,-0.373 (inactive),-0.921,-2.03,0.851 (inactive)
O=C1N(Cc2ccccc2)c2ccccc2[C@H]2OC(c3ccc(OCCCO)cc3)=N[C@@]12Cc1ccccc1,-0.456 (inactive),0.31,28.7 (active),25.3 (active),3.25 (inactive),2.26 (inactive),0.381,-1.32 (inactive),-0.641 (inactive),-1.68,-1.22,1.93,-1.78,-2.75,-4.59,-0.67,1.56 (inactive),-1.26,-1.66,-2.1 (inactive)
CC(C)C[C@H]1NC(=O)[C@@]23C(=O)N[C@@H](Cc4ccccc4)C2[C@H](C)[C@@]2(C)O[C@H]2C3/C=C/C/C=C\CNC(=O)[C@@H]2CCCN2C1=O (stereo not given in full),-1.09 (inactive),-0.0544,0.0869 (inactive),-0.26 (inactive),-0.875 (inactive),-0.234 (inactive),0.0247,0.708 (inactive),1.29 (inactive),0.968,0.0246,-0.0768,-0.54,-1.41,-0.531,-0.831,0.244 (inactive),0.868,-0.391,-0.659 (inactive)

# — PubChem BioAssay
